According to PubChem BioAssay (NCI):
About 83,000 compounds went through this panel and 20% of them were active in at least one assay; those are over-represented in the sample as a whole.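 Assay: single dose, 48 h. Readout: percent growth (0 = no net growth; negative = cell death). Active: <10.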 Unmarked numbers belong to inactive results. Activity calls are given as the source filed them.

Test system: HL-60(TB) leukemia
Assay: NCI-60 one-dose screen, 48 h (100 = growth as untreated, 0 = no growth, -100 = all killed)
Conditions: 10 µM unless noted

**Q.** Which growth does the source give for `CC(=O)N1N=C(c2ccc(Nc3nc(NCCO)nc(NCCO)n3)cc2)CC1c1ccc(Cl)cc1` (stereo not drawn) here?
**A.** Its growth is 117%.

**Q.** For `CCN(CC)CCCC(C)Nc1c2ccc(C)cc2nc2ccc(OC)cc12` (stereo not drawn), which growth is on record?
**A.** Its growth is 11.4%.

**Q.** For `COc1ccc(-c2cc(/C=C3\C(=O)Nc4ccc(OC)cc43)[nH]n2)cc1`, which growth is on record?
**A.** The growth was -0.36% (active).

**Q.** With `O=C(Nc1ccccn1)[C@H](O)[C@@H](O)C(=O)N1CCOCC1` as the compound, how does the growth read?
**A.** The growth was 116%.

**Q.** With `Clc1ccc(/C=C2\CCCC3=C2N=C2SC=NN2C3c2ccc(Cl)cc2)cc1` (stereo not drawn) as the compound, how does the growth read?
**A.** The growth was 91.1%.

**Q.** With `CC(=O)OC1Oc2cc(C)c(C)cc2-c2oc(=O)c(-c3cc4ccc(N(C)C)cc4oc3=O)cc21` (stereo not drawn) as the compound, how does the growth read?
**A.** The growth was 25.6%.

**Q.** With `CN(CC(=O)N(Cc1ccc(C2CCCCC2)cc1)c1ccc(C(=O)O)cc1)S(=O)(=O)c1c(F)c(F)c(F)c(F)c1F` as the compound, how does the growth read?
**A.** The growth was -28.6% (active).

**Q.** How did the growth turn out when `CC(=O)N(CCCCCCN(C(C)=O)C(C)=O)C(C)=O` was run?
**A.** Its growth is 108% [100 µM].

**Q.** For `COc1ccc(CNCCCN2C(=O)c3ccc4c5c(ccc(c35)C2=O)C(=O)N(CCCNCc2ccc(OC)c(OC)c2OC)C4=O)c(OC)c1OC`, which growth is on record?
**A.** Its growth is -61.3% (active).

**Q.** How did the growth turn out when `C=CC(COC(c1ccccc1)(c1ccccc1)c1ccccc1)N(CC)CC` (stereo not drawn) was run?
**A.** Its growth is 48.1%.

**Q.** `Clc1ccc2c(NCCCN3CCN(c4nc(-n5ccnc5)nc5ccccc45)CC3)ccnc2c1` was tested. Which growth did it give?
**A.** The growth was 52.7%.

**Q.** With `N#Cc1ccccc1-c1ccc(Cn2c(-c3cscn3)nc3c(Cl)cccc32)cc1` as the compound, how does the growth read?
**A.** The growth was 85.8%.

**Q.** For `O=C(/C=C/c1cccs1)Nc1ncc(Cc2ccccc2F)s1`, which growth is on record?
**A.** Its growth is -40.2% (active).
